# The source holds several records for some structures; these can differ, active in one and inactive in another. Activity calls are given as the source filed them. The calls were made as follows: active = hit-call score of the fitted dose curve at least 0.9, where 1 is the maximum; inactive = score below 0.9.
# Read-out: Interleukin 17A (IL17A), IL17A (gene 3605)
# Experiment: BSK_BT_xIL17A: BioMAP Diversity Plus: BT Assay for Interleukin 17A (IL17A) Biomarker Activity (AID 2284229)
# Settings: primary human B cells with PBMC
# Experimental: BSK_BT is a cell-based, multiplexed-readout assay that uses B cell and peripheral blood mononuclear cells, a human vascular primary cell co-culture, with measurements taken at 24 hours after chemical dosing in a microplate: 96-well plate.BSK_BT_xIL17A is an assay component measured in the BSK_BT assay. It measures secreted IL-17A related to regulation of gene expression using LumineX xMAP technology.Data from the assay component BSK_BT_xIL17A was analyzed at the endpoint, BSK_BT_xIL17A, in the positive analysis fitting direction relative to DMSO as the negative control and baseline of activity. Using a type of cytokine quantitation reporter, gain or loss-of-signal activity can be used to understand protein changes. To generalize the intended target to other relatable targets, this assay endpoint is annotated to the 'cytokine' intended target family, where the subfamily is 'interleukins'.
# The levels of cell surface (or secreted, indicated by the prefix "s") biomarker endpoints were measured by ELISA. Overt cytotoxicity to cells in confluent adherent cultures (all systems other than the BT system) was assessed by measuring total protein levels using sulforhodamine B (SRB) staining in parallel cultures at the time of biomarker measurements, indicated as SRB endpoints. For proliferation assays for adherent cell types, individual cell types are cultured at sub-confluence and relative cell numbers quantified by SRB staining at time points optimized for each system (48 h: 3C and CASM3C systems; 72 h: BT and HDF3CGF systems; 96 h: SAg system). SRB was performed by staining cells with 0.1% SRB after fixation with 10% TCA and reading wells at 560 nm.Viability and proliferation of PBMC (T cells) was quantified by Alamar Blue reduction for the SAg and BT systems. For PBMC viability (referred to as PBMC Cytotoxicity within the assay endpoint names), cells were plated (75,000/well in a 96-well plate) and then chemical samples added for 1 h before addition of activators, SEB and TSST-1 (20 ng/mL final concentration each). Cells were incubated for 90 h. Then, Alamar Blue (20 uL/well) (Invitrogen, Cat DAL1100) was added for 6 h, and the plates were read with a fluorescence microplate reader at 546/580 nm (excitation/emission). For PBMC proliferation, cells were plated and activated as above but incubated for only 16 h prior to addition of Alamar Blue. Plates were read after 6 h.
Compound,outcome,AC50
O=C(O)C(F)(F)C(F)(F)C(F)(F)C(F)(F)C(F)(F)C(F)(F)C(F)(F)C(F)(F)F,inactive,
Sc1ccccc1,inactive,
O=C(O)C(F)(F)C(F)(F)C(F)(F)C(F)(F)C(F)(F)F,inactive,
O=C(O)C(F)(F)C(F)(F)C(F)(F)C(F)(F)C(F)(F)C(F)(F)C(F)(F)C(F)(F)C(F)(F)F,inactive,37.8 µM (active)
NS(=O)(=O)C(F)(F)C(F)(F)C(F)(F)C(F)(F)C(F)(F)C(F)(F)C(F)(F)C(F)(F)F,inactive,46.5 µM (active)
O=S(=O)(O)C(F)(F)C(F)(F)C(F)(F)C(F)(F)C(F)(F)C(F)(F)F,inactive,
O=S(=O)(O)C(F)(F)C(F)(F)C(F)(F)C(F)(F)F,inactive,
Oc1c(Cl)c(Cl)c(Cl)c(Cl)c1Cl,inactive,

# Reference: PubChem BioAssay (EPA / NIEHS)
